Reference: PubChem BioAssay
Values joined by “and” are separate entries in the source; they are usually repeats but may differ in a detail not shown here. Equal entries are not always repeated. Where a structure was tested more than once in an assay, its records may differ in their call. Active and inactive are the calls of the source. Unless noted, no rule for the calls is given here.

Key:
[1] = tested on: Wnt5a (protein binding on small-molecule microarray); experiment: small molecules binding Wnt5a protein – biophysical, small-molecule microarray, 635/667 nm fluorescence, primary screen (AID 1142); settings: 635 nm fluorescence, higher = more signal;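 also: fluorescence read at 667 nm with signal to noise per printed feature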
[2] = ATP-based viability of Huh7 replicon cells – cell-based, CellTiter-Glo luminescence, basal, 48 h, cytotoxicity control for HCV replication inhibitor project, primary screen (AID 1143); settings: higher = more signal, called active from +8 up or from −8 down;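 also: Huh7 hepatoma cells carrying a hepatitis C replication reporter with no stimulus; test concentration not given here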
[3] = Pseudomonas biofilm growth suppression – PAO1 strain, BacTiter-Glo luminescence, LB-PBS, primary screen (AID 1144); settings: P. aeruginosa PAO1 biofilm, 12 h, higher = more signal
[4] = basal CRE-LacZ reporter activity in PC12 – cell-based, unstimulated, primary screen (AID 1145); settings: no forskolin, luminescence, 4.5 h, higher = more signal, called active from +8 up or from −8 down
[5] = forskolin-driven CRE-LacZ activity in PC12 – cell-based, CRE-LacZ reporter, forskolin-stimulated, primary screen (AID 1146); settings: luminescence, 4.5 h, higher = more signal, called active from +8 up or from −8 down;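 also: PC12 cells with 6xCRE LacZ reporter stimulated by forskolin 10 µM; beta-galactosidase reporter signal reflecting CREB driven transcription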
[6] = biological target: Streptavidin (Streptomyces avidinii) (UniProt P22629); experiment: compounds binding control protein streptavidin – biophysical, small-molecule microarray, 635/667 nm fluorescence, artefact control for SMM compound annotation, primary screen (AID 1147); settings: higher = more signal;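 also: signal reflects streptavidin binding to arrayed compounds as a control protein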
Chain of Streptavidin (Streptomyces avidinii) (P22629 whole entry, looked up): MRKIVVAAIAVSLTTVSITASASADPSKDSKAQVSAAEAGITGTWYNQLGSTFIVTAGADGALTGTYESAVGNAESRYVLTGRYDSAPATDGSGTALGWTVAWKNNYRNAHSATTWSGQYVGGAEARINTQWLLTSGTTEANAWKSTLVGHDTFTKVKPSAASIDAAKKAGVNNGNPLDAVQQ

[7] = probe aInhba binding on compound microarray – biochemical, small-molecule microarray, 635/667 nm fluorescence, primary screen (AID 1148); settings: higher = more signal;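 also: score merges 667nm spot fluorescence with signal-to-noise for antibody binding to printed compounds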
[8] = biological target: Torsin-1A (Homo sapiens) (UniProt O14656); experiment: TOR1A wild-type binding on microarray – cell lysate, small-molecule microarray, lysate, 635/667 nm, primary screen (AID 1149); settings: COS7 hTOR1A-WT lysate, 635 nm fluorescence, higher = more signal
Chain of Torsin-1A (Homo sapiens) (O14656 whole entry, looked up): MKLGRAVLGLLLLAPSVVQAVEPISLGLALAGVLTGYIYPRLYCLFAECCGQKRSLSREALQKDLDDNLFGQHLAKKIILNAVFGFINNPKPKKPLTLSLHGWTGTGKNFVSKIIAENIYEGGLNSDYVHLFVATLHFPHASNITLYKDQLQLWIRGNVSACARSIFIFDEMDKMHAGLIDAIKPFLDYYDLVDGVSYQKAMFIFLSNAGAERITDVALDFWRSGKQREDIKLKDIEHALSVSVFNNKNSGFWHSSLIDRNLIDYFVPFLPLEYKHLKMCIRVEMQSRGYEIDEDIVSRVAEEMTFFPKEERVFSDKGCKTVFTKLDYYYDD

[9] = biological target: Torsin-1A (Homo sapiens) (UniProt O14656); experiment: torsin A mutant lysate binding on microarrays – cell lysate, small-molecule microarray, COS7 lysate, 635/667 nm fluorescence, primary screen (AID 1150); settings: COS7 hTOR1A mutant lysate, 635 nm fluorescence, higher = more signal;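 also: score pools 667 nm emission and signal to noise measuring lysate protein binding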
[10] = tested on: Sonic hedgehog protein (Shh); experiment: Sonic hedgehog microarray binding compounds – biochemical, small-molecule microarray, 635/667 nm fluorescence, primary screen (AID 1151); settings: 635 nm fluorescence, higher = more signal;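 also: Shh protein binding to compounds spotted on small-molecule microarray slides; score combines spot fluorescence intensity with signal-to-noise across triplicate slides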
[11] = optical density shifts of acrAB sulA E. coli – strain DRC41, OD650, 48 h, E. coli filamentation inducer project, primary screen (AID 1152); settings: higher = more signal, called active from +8 up or from −8 down;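 also: E. coli MC1000 strain DRC41 lacking acrAB efflux pump and sulA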
[12] = probe aLefty1 binding on compound microarray – biochemical, small-molecule microarray, 635/667 nm fluorescence, primary screen (AID 1153); settings: higher = more signal;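 also: score merges spot fluorescence with signal-to-noise ratio from the scanned slide images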
[13] = plasmodial surface anion channel blockers, osmotic lysis – cell-based, P. falciparum Indochina, OD700, 1 h, primary screen (AID 1154); settings: P. falciparum Indochina infected RBC osmotic lysis, higher = more signal, called active from +8 up or from −8 down
[14] = plasmodial surface anion channel blockers, osmotic lysis – cell-based, P. falciparum Indochina, OD700, 2 h, primary screen (AID 1155);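 also: lysis reports solute entry through the parasite surface anion channel PSAC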; settings: P. falciparum Indochina infected erythrocytes, higher = more signal, called active from +8 up or from −8 down
[15] = changes in parasitized red cell lysis, either direction – P. falciparum Indochina, OD700, 3 h, PSAC antagonist project, primary screen (AID 1156); settings: P. falciparum-infected erythrocytes, osmotic lysis, higher = more signal, called active from +8 up or from −8 down
[16] = plasmodial surface anion channel blockers, osmotic lysis – cell-based, P. falciparum Indochina, OD700, 18 h, primary screen (AID 1157); settings: P. falciparum Indochina infected erythrocytes, osmotic lysis OD700, 18 h; higher = more signal, called active from +8 up or from −8 down
[17] = S6 kinase pathway phospho-S6 level changes – cell-based, A549, cytoblot, luminescence, serum-stimulated, primary screen (AID 1158); settings: 5 h, higher = more signal;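 also: serum-stimulated A549 lung adenocarcinoma cells; signal is phosphorylated S6 detected by cytoblot immunostaining with HRP secondary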
[18] = biological target: NADPH oxidase 2 (Homo sapiens) (UniProt P04839); experiment: compounds shifting NOX2 Amplex Red fluorescence – cell-based, HEK293-NOX2, PMA-stimulated, NOX inhibitor project, primary screen (AID 1159); settings: 45 min, higher = more signal, called active from +8 up or from −8 down; also: test concentration not given here
Chain of NADPH oxidase 2 (Homo sapiens) (P04839 whole entry, looked up): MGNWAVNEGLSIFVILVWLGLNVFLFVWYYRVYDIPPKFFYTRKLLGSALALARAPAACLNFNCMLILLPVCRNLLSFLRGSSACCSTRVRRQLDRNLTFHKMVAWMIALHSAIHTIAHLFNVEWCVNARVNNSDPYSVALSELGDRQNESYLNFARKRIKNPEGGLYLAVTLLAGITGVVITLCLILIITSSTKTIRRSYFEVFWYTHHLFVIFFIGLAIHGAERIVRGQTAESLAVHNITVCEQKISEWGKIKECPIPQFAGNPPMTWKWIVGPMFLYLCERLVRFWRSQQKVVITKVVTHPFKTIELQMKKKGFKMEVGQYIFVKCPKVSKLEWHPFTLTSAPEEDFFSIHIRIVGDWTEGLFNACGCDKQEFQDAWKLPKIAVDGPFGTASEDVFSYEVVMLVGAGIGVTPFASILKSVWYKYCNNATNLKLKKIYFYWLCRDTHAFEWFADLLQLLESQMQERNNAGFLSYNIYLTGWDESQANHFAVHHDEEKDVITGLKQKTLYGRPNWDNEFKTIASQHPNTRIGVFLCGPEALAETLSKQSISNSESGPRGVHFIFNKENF

[19] = biological target: NADPH oxidase 4 (Homo sapiens) (UniProt Q9NPH5); experiment: compounds shifting NOX4 Amplex Red fluorescence – cell-based, HEK293-NOX4, tetracycline-induced, NOX inhibitor project, primary screen (AID 1160); settings: HEK293-NOX4, Amplex Red H2O2 fluorescence, 45 min; higher = more signal, called active from +8 up or from −8 down
Chain of NADPH oxidase 4 (Homo sapiens) (Q9NPH5 whole entry, looked up): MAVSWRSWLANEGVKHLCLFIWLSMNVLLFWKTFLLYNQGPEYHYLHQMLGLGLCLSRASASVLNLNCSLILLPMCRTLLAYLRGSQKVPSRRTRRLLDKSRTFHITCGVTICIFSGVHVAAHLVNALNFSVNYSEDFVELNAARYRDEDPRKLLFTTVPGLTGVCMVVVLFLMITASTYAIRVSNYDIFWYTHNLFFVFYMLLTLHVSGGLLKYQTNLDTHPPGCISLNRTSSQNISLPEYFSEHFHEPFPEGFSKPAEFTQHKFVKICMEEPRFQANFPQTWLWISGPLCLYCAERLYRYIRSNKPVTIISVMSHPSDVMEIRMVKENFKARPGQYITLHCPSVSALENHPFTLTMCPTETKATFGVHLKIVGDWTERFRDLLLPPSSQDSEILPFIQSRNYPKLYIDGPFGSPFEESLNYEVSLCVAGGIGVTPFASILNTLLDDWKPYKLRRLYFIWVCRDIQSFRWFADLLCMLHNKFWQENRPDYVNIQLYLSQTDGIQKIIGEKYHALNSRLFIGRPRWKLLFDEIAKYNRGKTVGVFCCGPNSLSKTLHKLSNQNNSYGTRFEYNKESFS

[20] = biological target: NADPH oxidase 5 (Homo sapiens) (UniProt Q96PH1); experiment: compounds shifting NOX5 Amplex Red fluorescence – cell-based, HEK293-NOX5, NOX inhibitor project, primary screen (AID 1161); settings: HEK293-NOX5, ionomycin, 45 min, higher = more signal
Chain of NADPH oxidase 5 (Homo sapiens) (Q96PH1 whole entry, looked up): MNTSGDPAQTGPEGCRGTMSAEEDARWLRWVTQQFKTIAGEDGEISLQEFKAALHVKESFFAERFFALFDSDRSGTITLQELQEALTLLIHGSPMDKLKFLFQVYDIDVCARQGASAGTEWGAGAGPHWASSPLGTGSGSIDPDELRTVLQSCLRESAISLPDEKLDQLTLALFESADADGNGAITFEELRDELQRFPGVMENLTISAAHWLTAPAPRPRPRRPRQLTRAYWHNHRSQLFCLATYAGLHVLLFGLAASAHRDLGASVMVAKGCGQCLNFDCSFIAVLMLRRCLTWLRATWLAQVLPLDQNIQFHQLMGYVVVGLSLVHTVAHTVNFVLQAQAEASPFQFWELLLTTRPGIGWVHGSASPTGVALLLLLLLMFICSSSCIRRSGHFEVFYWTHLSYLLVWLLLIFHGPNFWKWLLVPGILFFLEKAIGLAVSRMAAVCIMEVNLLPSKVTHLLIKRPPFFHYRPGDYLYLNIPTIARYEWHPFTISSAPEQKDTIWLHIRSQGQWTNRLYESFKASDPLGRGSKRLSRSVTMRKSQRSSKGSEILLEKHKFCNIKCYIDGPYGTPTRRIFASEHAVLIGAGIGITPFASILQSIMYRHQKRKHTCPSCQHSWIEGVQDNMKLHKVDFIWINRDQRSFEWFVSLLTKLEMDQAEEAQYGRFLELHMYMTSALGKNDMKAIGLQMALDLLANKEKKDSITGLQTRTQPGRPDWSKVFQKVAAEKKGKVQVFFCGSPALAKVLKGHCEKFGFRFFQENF

Row | Compound | composite z-score [1] | z-score [2] | z-score [3] | z-score [4] | z-score [5] | composite z-score [6] | composite z-score [7] | composite z-score [8] | composite z-score [9] | composite z-score [10] | z-score [11] | composite z-score [12] | z-score [13] | z-score [14] | z-score [15] | z-score [16] | z-score [17] | z-score [18] | z-score [19] | z-score [20]
1 | C=CCN(CCCC)C(=O)C1N(c2c(Cl)cccc2CO)C(=O)C2C(C(=O)O)C3C=CC21O3 (stereo not given) | -0.77 and -0.986 | -0.0286 (inactive) and -0.784 (inactive) | 0.0942 (inactive) and -2.19 (inactive) | -0.887 (inactive) and -1.3 (inactive) | -0.718 (inactive) and -0.285 (inactive) | -1.03 and -2 | -0.231 and 0.72 | -1.67 and 1.69 | -0.696 and 0.827 | -0.979 and -1.17 | -0.074 (inactive) and 2.24 (inactive) | -0.0544 and 0.452 | 1.2 (inactive) and 1.94 (inactive) | 1.05 (inactive) and 0.871 (inactive) | 0.116 (inactive) and 0.127 (inactive) | 0.162 (inactive) and 0.432 (inactive) | -0.352 and 0.113 | 0.6 (inactive) and 0.353 (inactive) | -0.381 (inactive) and -0.863 (inactive) | -0.708 and 0.0892
2 | C=CCN(Cc1ccccc1)C(=O)C1N(C(C)(C)CO)C(=O)C2C(C(=O)O)C3C=CC21O3 (stereo not given) | -0.578 and -0.945 | 0.283 (inactive) and 0.582 (inactive) | 1.51 (inactive) and -1.52 (inactive) | -0.224 (inactive) and -1.57 (inactive) | -0.141 (inactive) and -0.418 (inactive) | -1.56 and -1.49 | -0.231 and -0.213 | -0.396 and -3.85 | -1.19 and -2.15 | -1.17 and -1.73 | -0.511 (inactive) and 1.45 (inactive) | -0.144 and -0.779 | 0.0247 (inactive) and -0.244 (inactive) | 0.0843 (inactive) and -0.355 (inactive) | -1.15 (inactive) and -0.742 (inactive) | -0.255 (inactive) and -0.354 (inactive) | 0.0613 and -0.122 | 0.515 (inactive) and 0.043 (inactive) | 0.0722 (inactive) and 0.185 (inactive) | 0.793 and -0.0303
3 | C=CCN(Cc1ccccc1)C(=O)C1N(c2ccc(CCO)cc2)C(=O)C2C(C(=O)O)C3C=CC21O3 (stereo not given) | -0.588 and -0.549 | 0.012 (inactive) and -0.668 (inactive) | -0.231 (inactive) and -1.01 (inactive) | 0.195 (inactive) and -0.899 (inactive) | 0.892 (inactive) and -0.29 (inactive) | -1.49 and -1.35 | -0.273 and -0.206 | -2.02 and -4.14 | -3.2 and -2.45 | -1.7 and -1.87 | 0.458 (inactive) and 1.31 (inactive) | -0.289 and -0.27 | 1.25 (inactive) and 1.16 (inactive) | 0.401 (inactive) and 0.572 (inactive) | 0.0406 (inactive) and -0.339 (inactive) | -0.157 (inactive) and 0.382 (inactive) | -0.0071 and 0.775 | 0.819 (inactive) and 0.498 (inactive) | -1.13 (inactive) and -0.149 (inactive) | 0.865 and 0.168
4 | CCOC(=O)c1ccc(NC(=O)O[C@H]2[C@H](OC(=O)Nc3ccccc3)[C@@H](OC(=O)Nc3ccccc3)[C@@H](OC)O[C@@H]2CO)cc1 | 0.493 and 0.437 | -4.44 (inactive) and -4.14 (inactive) | 0.0469 (inactive) and -1.32 (inactive) | 1.55 (inactive) and -0.552 (inactive) | -1.38 (inactive) and -1.61 (inactive) | 1.64 and 0.53 | 0.333 and 0.0982 | 1.19 and 0.89 | 0.556 and 0.56 | 0.955 and 1.97 | -1.16 (inactive) and -0.655 (inactive) | 0.507 and 0.394 | 5.55 (inactive) and 14.7 (active) | 1.05 (inactive) and 2.32 (inactive) | 0.199 (inactive) and 1.28 (inactive) | 0.764 (inactive) and 0.888 (inactive) | 0.139 and 0.0102 | 0.0131 (inactive) and -4.33 (inactive) | -0.578 (inactive) and -1.01 (inactive) | -0.851 and -1.69
5 | CC(C)[Si]1(C(C)C)OCc2cc(C3CC3)nc(CCc3ccccc3)c21 | -0.106 and 0.243 | 0.412 (inactive) and -0.432 (inactive) | -0.37 (inactive) and 0.125 (inactive) | 0.0035 (inactive) and 0.148 (inactive) | -0.271 (inactive) and -0.0043 (inactive) | 0.0746 and 0.209 | -0.0986 and -0.205 | -0.483 and 0.207 | -1.29 and 0.401 | -0.447 and 0.221 | -0.102 (inactive) and -0.904 (inactive) | 0.111 and -0.235 | 0.922 (inactive) and 0.437 (inactive) | 0.742 (inactive) and 0.438 (inactive) | -0.416 (inactive) and -0.978 (inactive) | 0.309 (inactive) and -0.401 (inactive) | -0.295 and -0.326 | 2.57 (inactive) and -0.368 (inactive) | 1.14 (inactive) and 1.35 (inactive) | -0.319 and -2.87
